These results are taken from PubChem BioAssay (NCATS).

Values without a mark were called inactive. Results filed as inconclusive are left out. Entries that show only a call come without a potency. Active and inactive are the calls of the source. Unless noted, the call rests on the fitted dose curve; in most records, active means well fitted curve in the direction sought with a large enough effect; inconclusive means small, poorly fitted or top-dose-only effect, or another doubt; inactive means no such curve, though single readings can be large; an effect the other way counts as inactive or inconclusive.

The nature of experiment [1]: Validation screen for inhibitors of Lassa infection (AID 463096; calls by dose curve; further: potency means the concentration at half of the fitted maximal effect).
The target in experiment [2] is Glucocorticoid receptor (Homo sapiens) (UniProt P04150). Description: GR-GFP Redistribution (AID 450;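 active means compounds whose dose series gives a full or clear partial fitted curve of increased nuclear translocation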; further: potency means the concentration at half of the fitted maximal effect). The following applies: U2OS GR-GFP nuclear translocation, laser cytometry, 2 h.
Experiment [3] addresses Mitogen-activated protein kinase 10 (Mus musculus) (UniProt Q61831). Description: JNK3 AlphaScreen Assay (AID 530; active means well fitted curve in either direction with a large enough effect, not every such curve was filed as active;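 further: kinase came from lysate of stimulated human HepG2 cells; signal reports phosphorylation of biotinylated GST-cJun 1-79 at Ser73 with 10 µM ATP; series mostly up to about 57 µM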). The essentials: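 Pre-activated (IL-1β/TNFα) JNK3 in HepG2 lysates phosphorylates biotin-GST-cJun(1-79), 10 uM ATP; anti-phospho-cJun(Ser73) AlphaScreen read at room temperature, pH 7.6 Tris buffer. Compounds pre-incubated 15 min as titrations.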
Experiment [4] concerns the target Alpha-galactosidase (Coffea arabica) (UniProt Q42656). The experiment can be described thus: Counterscreen for Glucocerebrosidase Inhibitors: qHTS Assay for Coffee Bean alpha-Galactosidase at pH 4.5 (AID 957). Further: series mostly up to about 77 µM. The essentials: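 Coffee bean alpha-galactosidase 2 nM, substrate 4-MU-alpha-Gal 80 uM, pH 4.5 citrate/Tween-20, 20 min RT. Cpd titration 0.7 nM–77 uM. Stop pH 10, fluorescence 365/440 nm; Hill-equation AC50.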

Experiment [5] has the same target. Description: Counterscreen for Glucocerebrosidase Inhibitors: qHTS Assay for Coffee Bean alpha-Galactosidase at pH 5.9 (AID 998). The essentials: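 Green coffee bean enzyme (2 nM) with 4-methylumbelliferyl alpha-D-galactopyranoside (80 uM) in 50 mM citric acid, 0.005% Tween-20, pH 5.9, 20 min at room temperature; compounds 0.7 nM–77 uM. Stopped at pH 10, fluorescence Ex365/Em440; Hill-fit AC50.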

Sequence of Glucocorticoid receptor (Homo sapiens) (P04150 whole entry, looked up): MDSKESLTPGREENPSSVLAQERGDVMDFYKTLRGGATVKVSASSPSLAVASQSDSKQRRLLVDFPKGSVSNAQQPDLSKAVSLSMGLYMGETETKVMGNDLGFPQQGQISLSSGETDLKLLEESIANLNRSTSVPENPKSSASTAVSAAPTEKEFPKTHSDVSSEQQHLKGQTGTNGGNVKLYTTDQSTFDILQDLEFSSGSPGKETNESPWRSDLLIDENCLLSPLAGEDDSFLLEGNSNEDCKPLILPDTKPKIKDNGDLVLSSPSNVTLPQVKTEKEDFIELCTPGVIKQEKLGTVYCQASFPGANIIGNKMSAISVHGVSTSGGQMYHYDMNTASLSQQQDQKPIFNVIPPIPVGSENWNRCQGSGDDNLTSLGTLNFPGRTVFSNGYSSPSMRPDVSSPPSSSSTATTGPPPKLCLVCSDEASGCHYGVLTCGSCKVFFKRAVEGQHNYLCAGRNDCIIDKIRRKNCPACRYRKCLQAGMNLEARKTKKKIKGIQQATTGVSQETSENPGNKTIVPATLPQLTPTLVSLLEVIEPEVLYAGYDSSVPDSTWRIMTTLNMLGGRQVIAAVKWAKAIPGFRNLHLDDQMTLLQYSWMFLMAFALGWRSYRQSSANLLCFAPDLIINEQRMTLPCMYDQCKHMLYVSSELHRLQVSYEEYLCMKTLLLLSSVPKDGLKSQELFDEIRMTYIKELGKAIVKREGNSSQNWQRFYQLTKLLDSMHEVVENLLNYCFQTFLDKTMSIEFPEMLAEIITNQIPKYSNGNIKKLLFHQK
Sequence of Alpha-galactosidase (Coffea arabica) (Q42656 whole entry, looked up): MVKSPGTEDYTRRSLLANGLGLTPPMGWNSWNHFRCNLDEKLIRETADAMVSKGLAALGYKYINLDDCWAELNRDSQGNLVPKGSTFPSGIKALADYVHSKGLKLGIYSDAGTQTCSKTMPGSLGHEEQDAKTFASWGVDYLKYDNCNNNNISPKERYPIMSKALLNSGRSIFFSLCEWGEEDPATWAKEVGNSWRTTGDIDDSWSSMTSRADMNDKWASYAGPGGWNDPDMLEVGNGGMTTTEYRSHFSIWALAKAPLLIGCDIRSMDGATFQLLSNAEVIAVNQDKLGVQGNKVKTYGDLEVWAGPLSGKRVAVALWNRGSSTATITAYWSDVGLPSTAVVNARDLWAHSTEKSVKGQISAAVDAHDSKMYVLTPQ

`Nc1ncnc2c1ncn2[C@@H]1O[C@H](CO)[C@H](O)[C@H]1O`: the Potency entry in experiment [1] was “inactive”.

For `O=c1ccc2cc(O[C@@H]3O[C@@H](CO)[C@@H](O)[C@@H](O)[C@H]3O)c(O)cc2o1`, in experiment [2], the Potency is > 46 µM. Further, in experiment [3], the result was inactive.

Consider `OC[C@H]1CCCN2CCCC[C@@H]12`, for which the Potency in experiment [2] is > 46 µM. The call in experiment [3] was inactive.

With `Cc1ccccc1N1CCN(S(=O)(=O)C[C@]23CCC(CC2NC(=O)[C@@H](N)CCS(C)(=O)=O)C3(C)C)CC1` (stereo not given in full), in experiment [1], the Potency entry was “inactive”.

Consider `C[C@H]1CC[C@@H]2[C@@H](C)C(=O)O[C@H]3O[C@@]4(C)CC[C@@H]1[C@]32OO4`, for which the Potency in experiment [2] is > 46 µM. Moreover, in experiment [3], the result was inactive.

As for `C=C(C)[C@H]1[C@H]2OC(=O)[C@@H]1[C@]1(O)C[C@H]3O[C@]34C(=O)O[C@H]2[C@]14C`, the Potency in experiment [2] was > 46 µM.

With `Nc1nc2c(nc(Br)n2C2O[C@H]3COP(=O)(O)O[C@@H]3C2O)c(=O)[nH]1` (stereo not given in full), the Potency result in experiment [1] is “inactive”.

Take `CC(C)C1NC(=O)[C@H](CCCCN)NC(=O)[C@@H](Cc2c[nH]c3ccccc23)NC(=O)[C@H](Cc2ccc(O)cc2)NC(=O)[C@H](C)N(C)C(=O)[C@H](Cc2ccccc2)NC1=O` (stereo not given in full): the Potency result in experiment [1] is “inactive”.

In the case of `CC(N)=NCCCC(N)C(=O)O` (stereo not given), in experiment [1], the Potency entry was “inactive”.

Turning to `CC1=CC(=O)C2=C(C)C[C@H](O)[C@@H]3[C@@H](OC(=O)[C@H]3C)[C@H]12`, in experiment [2], the Potency was > 46 µM. Also, the call in experiment [3] was inactive.

With `COc1cc2c(cc1OC)-c1c(OC)c(OC)c(CO)c3c1[C@H](C2)N(C)CC3`, in experiment [2], the Potency is > 46 µM. Moreover, in experiment [3], the call was inactive.

Regarding `Nc1nc(SCc2ccc([N+](=O)[O-])cc2)c2ncn([C@@H]3O[C@H](CO)[C@H](O)[C@H]3O)c2n1`, the Potency entry in experiment [1] was “inactive”.

For the compound `C[C@@]12CCC[C@](C)(C(=O)O)[C@@H]1CCc1ccc(O)cc12`, the Potency in experiment [2] is > 46 µM. Further, in experiment [3], the compound was classed as inactive.

On to `NCC1OC(O[C@@H]2[C@H](O)[C@@H](OC3C(O)C(N)CC(N)C3OC3OC(CO)C(O)C(O)C3N)O[C@@H]2CO)C(N)C(O)C1O` (stereo not given in full), for which the Potency entry in experiment [1] is “inactive”.

As to `CC(C)(O)[C@H]1[C@H]2OC(=O)[C@@H]1[C@]1(O)C[C@H]3O[C@]34C(=O)O[C@H]2[C@]14C`, the result in experiment [3] was inactive.

Turning to `COC[C@H]1OC(=O)c2coc3c2[C@@]1(C)C1=C(C3=O)[C@H]2CCC(=O)[C@@]2(C)C[C@H]1OC(C)=O`, in experiment [2], the Potency was 0.838 µM (active). Further, the call in experiment [3], in experiment [4] and in experiment [5] was inactive.

Regarding `NC(CCC(=O)NCS(=O)(=O)O)C(=O)O` (stereo not given), the Potency result in experiment [1] is “inactive”.

`CC(O)[C@@H](O)[C@H]1CNc2nc(N)[nH]c(=O)c2N1` (stereo not given in full): in experiment [1], the Potency entry is “inactive”.

With `C#C[C@]1(O)CC[C@H]2C3CCC4=Cc5oncc5CC4(C)C3CCC21C` (stereo not given in full), the Potency result in experiment [1] is “inactive”.

As for `Nc1nc(Cl)nc2c1ncn2[C@@H]1O[C@H](CO)[C@H](O)[C@H]1O`, the Potency entry in experiment [1] is “inactive”.

Take `COC1=C[C@H]2[C@@H]3Cc4ccc(OC)c(O)c4[C@@]2(CCN3C)CC1=O`: the Potency in experiment [2] was > 46 µM. The compound was classed as inactive in experiment [3].

For the compound `CC(=O)O[C@]1(C(C)=O)CC[C@H]2C3C=C(Cl)C4=CC(=O)[C@@H]5C[C@H]5[C@]4(C)C3CC[C@@]21C` (stereo not given in full), the Potency result in experiment [1] is “inactive”.

With `Cc1c(N=Cc2c(O)n(CCc3ccc(F)cc3)c(=O)[nH]c2=O)c(=O)n(-c2ccccc2)n1C`, the Potency in experiment [2] was > 20.6 µM.

For `Cc1ccc(OCC(O)C(C)NC(C)C)c2c1CCC2` (stereo not given), the Potency entry in experiment [1] is “inactive”.

`COc1ccc(CCNC[C@@H](O)c2ccc(O)cc2)cc1OC`: in experiment [1], the Potency result was “inactive”.

As to `COc1cc2c(cc1OC)-c1c(O)c(OC)cc3c1[C@@H](C2)N(C)CC3`, the Potency in experiment [2] is > 46 µM. In experiment [3], the result was inactive.

In the case of `O=C1C(SCCO)=C(SCCO)C(=O)c2ccccc21`, in experiment [5], the compound was called inactive.

`Cn1cnc2c(NC3CCCC3)ncnc21`: the call in experiment [4] and in experiment [5] was inactive. Further, the Potency entry in experiment [1] is “inactive”.

Turning to `O=C(O)c1cc(=O)c2ccc(Cl)cc2[nH]1`, the call in experiment [4] and in experiment [5] was inactive. Besides, in experiment [1], the Potency entry was “inactive”.

Consider `NCCNC(=O)c1ccc(Cl)cc1`, for which the compound was classed as inactive in experiment [4] and in experiment [5]. In addition, the Potency entry in experiment [1] is “inactive”.

Consider `NCCCCCCNS(=O)(=O)c1cccc2c(Cl)cccc12`, for which the result in experiment [4] and in experiment [5] was inactive. For the same compound, the Potency entry in experiment [1] is “inactive”.

Regarding `COC(=O)c1c(-c2cc(OC)c(OC)c(OC)c2)c2ccc(OCc3ccccn3)cc2c(=O)n1-c1ccc(N)cc1`, the result in experiment [4] and in experiment [5] was inactive. Besides, the Potency result in experiment [1] was “inactive”.

In the case of `CCCn1c(=O)c2[nH]c(-c3ccc(OCC(=O)Nc4ccc(C#N)cc4)cc3)nc2n(CCC)c1=O`, the compound was classed as inactive in experiment [5]. Besides, the Potency result in experiment [1] was “inactive”.

Regarding `CC(C)C[C@H](N)CSSC[C@@H](N)CC(C)C`, the result in experiment [4] and in experiment [5] was inactive. Moreover, the Potency entry in experiment [1] was “inactive”.

As for `CCCCOC(=O)NS(=O)(=O)c1sc(CC(C)C)cc1-c1ccc(Cn2c(CC)nc3c(C)cc(C)nc32)cc1`, the call in experiment [5] was inactive. In addition, the Potency entry in experiment [1] is “inactive”.

For the compound `NCCC(=O)NCCc1cnc[nH]1`, the compound was called inactive in experiment [4] and in experiment [5]. Besides, in experiment [1], the Potency result was “inactive”.

Consider `Cc1cccc(C)c1NC(=O)C[N+](C)(C)C`, for which the compound was called inactive in experiment [4] and in experiment [5]. Besides, the Potency entry in experiment [1] is “inactive”.

On to `C[N+](C)(C)CCC(=O)c1cccc2ccccc12`, for which the call in experiment [4] and in experiment [5] was inactive. Also, the Potency in experiment [1] was 10 µM (active).

Regarding `O=C(Cc1ccc(Cl)c(Cl)c1)OCCN1CCCC1`, the compound was called inactive in experiment [4] and in experiment [5]. Moreover, in experiment [1], the Potency entry was “inactive”.

As for `NC(=NCCC[C@H](N)C(=O)O)NO`, the compound was classed as inactive in experiment [4] and in experiment [5]. In experiment [1], the Potency entry was “inactive”.

Take `N=C(N)SCCc1cccc(CCSC(=N)N)c1`: the outcome in experiment [4] and in experiment [5] was inactive. Besides, the Potency entry in experiment [1] is “inactive”.

Turning to `CC1(C)C(=O)N(CCN2CCC(C(=O)c3ccc(F)cc3)CC2)c2ccccc21`, the call in experiment [4] and in experiment [5] was inactive. The Potency result in experiment [1] is “inactive”.

As to `COc1ccc2c(c1)c(CC(=O)N1CCOCC1)c(C)n2C(=O)c1ccc(Cl)cc1`, the outcome in experiment [4] and in experiment [5] was inactive. Also, the Potency entry in experiment [1] was “inactive”.

In the case of `CCCNC[C@H](O)COc1ccccc1C(=O)CCc1ccccc1`, the compound was classed as inactive in experiment [4] and in experiment [5]. In addition, in experiment [1], the Potency result is “inactive”.

Consider `CC(N)=NCc1cccc(CN)c1`, for which the compound was called inactive in experiment [4]. The Potency entry in experiment [1] is “inactive”.

As for `Cc1cc(C)c(NC(=O)C[C@H](CC(=O)O)c2cccc3ccccc23)c(C(=O)N2CCC3(CCCC3)CC2)c1`, the call in experiment [4] and in experiment [5] was inactive. Moreover, the Potency result in experiment [1] was “inactive”.

Regarding `O=S(=O)(O)C1CCNCC1`, the result in experiment [4] was inactive. Moreover, the Potency result in experiment [1] is “inactive”.

For the compound `Cc1cc(N)c2ccccc2[n+]1CCCCCCCCCCCCCC[n+]1c(C)cc(N)c2ccccc21`, the result in experiment [4] and in experiment [5] was inactive. Besides, the Potency in experiment [1] was 7.08 µM (active).

For the compound `COc1ccc2c(c1)c(CC(=O)O)c(C)n2Cc1ccc(F)cc1`, the result in experiment [4] and in experiment [5] was inactive. Further, the Potency result in experiment [1] is “inactive”.

For `CCCC(=O)NCCc1c2n(c3ccc(OC)cc13)Cc1ccccc1-2`, the outcome in experiment [4] and in experiment [5] was inactive. Besides, the Potency entry in experiment [1] is “inactive”.

`CCn1c(=O)c2[nH]c(-c3ccccc3)nc2n(CC)c1=O`: the result in experiment [4] was inactive. The Potency result in experiment [1] was “inactive”.

Regarding `NCCNS(=O)(=O)c1cccc2cnccc12`, the compound was called inactive in experiment [5]. Besides, the Potency result in experiment [1] is “inactive”.

On to `CCSC(N)=Nc1ccc(C(F)(F)F)cc1`, for which the outcome in experiment [4] was inactive. The Potency result in experiment [1] is “inactive”.

For `CN(C)CCCCSC(=N)N`, the call in experiment [4] and in experiment [5] was inactive. Further, in experiment [1], the Potency result was “inactive”.

Regarding `N#Cc1c(-c2ccccc2)no[n+]1[O-]`, the compound was classed as inactive in experiment [4] and in experiment [5]. The Potency in experiment [1] is 10 µM (active).
